Measurements reported in PubChem BioAssay.
“And” between values parts separate entries of the source, which are not always exact repeats. Identical values can stand only once. The source made the active and inactive calls.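 Rule for the calls, unless noted: active = mean z-score across replicates of 1.96 or higher in either the MELAS or the Rieske mutant cell line; inactive = the rest.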

Assays:
[1] = P. berghei load reduction in hepatocytes – cell-based, HepG2, luciferase luminescence, HepG2 viability, primary screen (AID 624349; in the data active = parasite load remaining mostly below about 12%, no sharp cut-off; inactive = mostly above about 10%;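 note: 100% = mean of DMSO negative control wells on the same plate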); details: P. berghei liver stage in HepG2, luciferase luminescence, concentration not given here; parasite load remaining: stronger effect = lower value; viability: measured here: HepG2 viability without parasites
[2] = Wnt pathway potentiators raising nuclear beta-catenin – imaging, WNT3A-conditioned medium, mouse C2C12, NPC library, primary screen (AID 1117326; in the data active = nuclear beta-catenin stimulation mostly above about 4.2%, no sharp cut-off; inactive = mostly below about 10%); details: stronger effect = higher value
[3] = stimulators of insulin release from INS-1E, primary screen, cell-based, 5 mM glucose, NPC library (AID 1117329;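 active = compound raises insulin release from rat beta cells at 5 mM glucose, no numeric limit stated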); details: rat INS-1E insulin secretion, at 10 µM, stronger effect = higher value
[4] = growth inhibition of GSK3B-pretreated HCT116 cells – cell-based, CellTiter-Glo, 0.2 to 20 µM (AID 1117336;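 active = compounds lowering colon cancer cell viability after pretreatment blocking the GSK3B kinase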); details: HCT116 viability after GSK3B inhibitor, at 20 µM, stronger effect = higher value
[5] = inhibition of endothelial tube formation, primary screen, imaging, VEGF stimulated, CD31 staining, tube area, NPC library (AID 1117340;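 active = compound that reduces growth-factor-driven endothelial tube area in a mixed cell culture, no cutoff stated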); details: VEGF-stimulated ADSC/ECFC co-culture, at 10 µM, stronger effect = higher value
[6] = GLP1 release stimulators, primary, NCI-H716, NPC library (AID 1117341;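 active = compound raises GLP1 secretion from the human gut endocrine cells, with no numeric limit stated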); details: NCI-H716 cells, at 10 µM, stronger effect = higher value
[7] = HCT116 colon cancer cell growth inhibition, primary screen, CellTiter-Glo luminescence, NPC library (AID 1117342;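 active = compounds that lower survival of HCT116 colon cancer cells in the luminescence readout, no numeric limit stated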); details: at 20 µM (top of the series)
[8] = reduced SW480 viability measured with CellTiter-Glo, NPC library, primary (AID 1117343;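 active = compounds that lower viability of the colon cancer cells in the luminescence readout, with no numeric limit stated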); details: CellTiter-Glo luminescence; at 20 µM (top of the series)
[9] = NPC library primary testing for decreased DLD-1 cell viability via CellTiter-Glo (AID 1117346;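 active = compounds that lower survival of DLD-1 colon cancer cells in the luminescence readout, no cutoff given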); details: DLD-1 viability, CellTiter-Glo luminescence; at 20 µM (top of the series)
[10] = biological target: 6-phosphogluconate dehydrogenase, decarboxylating (Homo sapiens) (UniProt P52209); assay: inhibition of human phosphogluconate dehydrogenase – biochemical, recombinant enzyme, NADPH absorbance, primary screen (AID 1159550;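 active = at least 20% inhibition of 6-phosphogluconate dehydrogenase activity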); details: recombinant 6PGD, NADPH absorbance 341 nm; at 10 µM; stronger effect = higher value
Sequence of 6-phosphogluconate dehydrogenase, decarboxylating (Homo sapiens) (P52209 whole entry, looked up): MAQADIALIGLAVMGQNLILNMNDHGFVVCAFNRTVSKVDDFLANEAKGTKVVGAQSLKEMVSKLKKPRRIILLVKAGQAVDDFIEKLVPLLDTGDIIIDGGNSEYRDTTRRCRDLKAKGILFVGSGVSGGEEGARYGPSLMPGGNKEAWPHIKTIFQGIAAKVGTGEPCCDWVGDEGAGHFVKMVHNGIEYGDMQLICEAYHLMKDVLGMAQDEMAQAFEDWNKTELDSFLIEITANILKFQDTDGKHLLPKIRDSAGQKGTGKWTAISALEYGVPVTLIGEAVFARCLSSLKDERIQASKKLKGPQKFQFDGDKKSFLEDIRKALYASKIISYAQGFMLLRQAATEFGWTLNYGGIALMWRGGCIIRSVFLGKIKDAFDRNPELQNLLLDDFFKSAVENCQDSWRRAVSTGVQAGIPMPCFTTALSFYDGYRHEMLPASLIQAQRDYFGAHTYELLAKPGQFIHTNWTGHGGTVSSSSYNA

[11] = EMT-state selective cytotoxicity in co-culture – imaging, PC-3E GFP, TEM4-18 mCherry, primary screen (AID 1345086;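 active = compounds killing one labelled cell type while sparing the other, by normalised counts and ratio limits, not self-fluorescent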;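 for all read-outs here: cells exposed to compound for 72 h before imaging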;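 for red/green cell ratio (normalised): normalised mesenchymal count divided by normalised epithelial count so high means epithelial killing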); details: PC-3E GFP / TEM4-18 mCherry co-culture, imaging cell counts, at 1 µM; for red/green cell ratio (normalised): actives lie on both sides
[12] = tested on: Aerobactin synthetase IucA (Klebsiella pneumoniae hvKP1); assay: IucA enzyme inhibition, primary screen, biochemical, Spectrum library (AID 1346200; call rule not given here;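 note: 100% = wells without compound and 0% = wells lacking enzyme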); details: malachite green pyrophosphate, A620, at 8 µM, stronger effect = lower value
[13] = biological target: Mitogen-activated protein kinase 7 (Homo sapiens) (UniProt Q13164); assay: Gal4-ERK5 driven luciferase induction – cell-based, HTS, primary screen (AID 1508626;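 active = luciferase signal above three times the same-plate solvent-only control wells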;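 note: luciferase driven by Gal4-ERK5 fusion binding five Gal4 sites before minimal TATA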); details: HeLa Gal4-ERK5 transactivation, 18 h, at 5 µM, stronger effect = higher value
Sequence of Mitogen-activated protein kinase 7 (Homo sapiens) (Q13164 whole entry, looked up, the tested form may be a part): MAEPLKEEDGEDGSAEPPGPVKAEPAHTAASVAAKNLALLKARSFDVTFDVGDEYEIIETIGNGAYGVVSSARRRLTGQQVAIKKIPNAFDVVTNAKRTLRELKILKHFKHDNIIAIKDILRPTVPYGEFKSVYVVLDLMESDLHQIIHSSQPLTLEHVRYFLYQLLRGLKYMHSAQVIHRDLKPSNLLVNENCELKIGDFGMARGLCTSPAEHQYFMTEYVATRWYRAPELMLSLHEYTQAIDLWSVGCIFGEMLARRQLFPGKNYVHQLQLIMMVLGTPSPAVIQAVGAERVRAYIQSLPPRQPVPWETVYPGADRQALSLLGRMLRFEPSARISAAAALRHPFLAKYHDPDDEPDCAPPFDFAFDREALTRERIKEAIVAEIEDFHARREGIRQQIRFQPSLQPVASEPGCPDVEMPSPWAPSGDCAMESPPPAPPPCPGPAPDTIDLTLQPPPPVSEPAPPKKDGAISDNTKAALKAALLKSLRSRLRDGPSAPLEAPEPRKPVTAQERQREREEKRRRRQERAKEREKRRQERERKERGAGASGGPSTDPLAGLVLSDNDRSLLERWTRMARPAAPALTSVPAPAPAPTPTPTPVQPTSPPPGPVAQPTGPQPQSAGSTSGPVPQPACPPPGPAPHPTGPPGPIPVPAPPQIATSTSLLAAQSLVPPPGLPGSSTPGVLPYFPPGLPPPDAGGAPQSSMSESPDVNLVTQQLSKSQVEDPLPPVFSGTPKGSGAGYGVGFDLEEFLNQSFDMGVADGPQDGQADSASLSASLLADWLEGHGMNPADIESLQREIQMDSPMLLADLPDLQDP

[14] = yeast 75Q aggregation reduction – 75Q-TubU reporter (AID 1593); details: Yeast 75Q polyglutamine aggregation reporter
[15] = blockers of cytochrome c efflux from mitochondria – biochemical, purified mitochondria (AID 1603); details: stronger effect = lower value;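 note: mouse liver mitochondria challenged with calcium chloride; signal normalized to the plate average as 100%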
[16] = polyglutamine aggregate formation blockers (AID 1604); details: polyglutamine-induced protein aggregation inhibition assay; stronger effect = higher value; tested at 2.5 µM
[17] = viability loss with induced miR-34 in A549 – imaging, A549 dox-inducible miR-34, nuclei and caspase counts, primary screen (AID 1347080;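 active = compounds whose cell count with miR-34 switched on is under 0.7 times the count with it off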); details: A549 miR-34 inducible, Hoechst nuclei count, 48 h
[18] = MELAS cybrid and Rieske KO viability enhancers – cell-based, MELAS cybrids, Rieske KO mouse fibroblasts, CellTiter-Glo, primary screen (AID 1508586); details: low glucose;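 note: z relative to plate mean and SD of compound and empty wells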
[19] = biological target: NAD(+) hydrolase SARM1 (Homo sapiens) (UniProt Q6SZW1); assay: blocking NAD cleavage by SARM1 SAM-TIR – cell lysate, NAD-Glo luminescence (AID 1508614;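 active = compound whose remaining NAD level is above about 45 nM, limit read from the data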;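 note: higher remaining NAD means stronger inhibition of SARM1 NADase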); details: SAM-TIR HEK293T lysate NADase, at 1 µM, stronger effect = higher value
Sequence of NAD(+) hydrolase SARM1 (Homo sapiens) (Q6SZW1 whole entry, looked up): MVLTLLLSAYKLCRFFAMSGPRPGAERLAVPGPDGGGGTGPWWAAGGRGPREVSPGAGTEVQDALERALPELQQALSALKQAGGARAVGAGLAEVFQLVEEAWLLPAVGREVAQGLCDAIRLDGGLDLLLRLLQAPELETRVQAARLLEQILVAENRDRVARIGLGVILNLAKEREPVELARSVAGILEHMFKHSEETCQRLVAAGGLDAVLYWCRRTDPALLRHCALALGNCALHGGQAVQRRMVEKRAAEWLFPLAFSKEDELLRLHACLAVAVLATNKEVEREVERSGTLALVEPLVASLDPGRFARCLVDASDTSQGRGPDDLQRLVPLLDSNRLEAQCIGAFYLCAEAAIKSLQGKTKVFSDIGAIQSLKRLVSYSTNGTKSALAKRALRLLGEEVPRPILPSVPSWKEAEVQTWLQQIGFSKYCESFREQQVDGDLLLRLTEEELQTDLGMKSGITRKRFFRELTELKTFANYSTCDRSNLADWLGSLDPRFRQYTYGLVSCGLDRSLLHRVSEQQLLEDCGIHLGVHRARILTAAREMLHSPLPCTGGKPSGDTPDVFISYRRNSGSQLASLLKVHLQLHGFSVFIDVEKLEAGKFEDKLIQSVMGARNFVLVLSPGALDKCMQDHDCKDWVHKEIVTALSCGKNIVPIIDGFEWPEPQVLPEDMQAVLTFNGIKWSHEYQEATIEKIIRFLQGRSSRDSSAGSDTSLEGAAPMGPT

[20] = galactose survival enhancers in mitochondrial complex I cybrids – cell-based, galactose medium, ATP luminescence, primary screen (AID 1645843;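 active = z-score of at least 1.8 in each of two replicates, scored against plate mean and spread of sample wells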;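 note: positive z means more ATP and so rescue of galactose-driven cybrid death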); details: complex I mutant cybrid cells, 72 h, stronger effect = higher value
[21] = measured here: epithelial PC-3E GFP cell survival
[22] = measured here: mesenchymal TEM4-18 mCherry cell survival
[23] = measured here: relative caspase fold change +Dox/-Dox
[24] = measured here: total cells with miR-34 induction, stronger effect = lower value
[25] = measured here: total cells without miR-34 induction
[26] = MELAS cybrid survival, CellTiter-Glo 48 h, stronger effect = higher value
[27] = Rieske KO mouse fibroblast survival, CellTiter-Glo 72 h

**Q.** For `O=C1c2ccccc2C(=O)c2ccccc21`, which parasite load remaining [1] is on record?
**A.** 115% (inactive)

**Q.** What about the viability [1] of the same compound?
**A.** 67.1%

**Q.** And the nuclear beta-catenin stimulation ([2]; at 10 µM)?
**A.** 1.3% (inactive)

**Q.** And the nuclear beta-catenin stimulation ([2]; stimulation, at 2 µM)?
**A.** 0.4%

**Q.** What about the insulin secretion stimulation [3] of the same compound?
**A.** -1.4% (inactive)

**Q.** And the viability decrease [4]?
**A.** 2.3% (inactive)

**Q.** And the tube area decrease [5]?
**A.** 6.7% (inactive)

**Q.** And the GLP1 secretion stimulation [6]?
**A.** 1.9% (inactive)

**Q.** What about the inhibition of viability [7] of the same compound?
**A.** -45% (inactive)

**Q.** What about the viability decrease (inhibition) [8] of the same compound?
**A.** 31.6% (inactive)

**Q.** And the viability decrease (inhibition) [9]?
**A.** 4.05% (inactive)

**Q.** And the inhibition [10]?
**A.** -2.54% (inactive)

**Q.** What about the red/green cell ratio (normalised) [11] of the same compound?
**A.** 0.79 (inactive)

**Q.** And the normalised cell number [11, 21]?
**A.** 1.17

**Q.** What about the normalised cell number [11, 22] of the same compound?
**A.** 0.92

**Q.** What about the activity remaining [12] of the same compound?
**A.** 119% (inactive)

**Q.** And the luciferase signal [13]?
**A.** 100 AU (inactive)

**Q.** For `Clc1ccc(CSC(Cn2ccnc2)c2ccc(Cl)cc2Cl)cc1` (centres undefined), which score [14] is on record?
**A.** 0.02

**Q.** And the cytochrome c release ratio [15]?
**A.** 1.53

**Q.** And the inhibition of aggregation [16]?
**A.** 26.4%

**Q.** And the parasite load remaining [1]?
**A.** 45.1% (inactive) and 43.8% (inactive) and 9.3% (inactive)

**Q.** What about the viability [1] of the same compound?
**A.** 77.3% and 59.6% and 86.4%

**Q.** And the nuclear beta-catenin stimulation ([2]; at 10 µM)?
**A.** 4.8% (inactive)

**Q.** And the nuclear beta-catenin stimulation ([2]; stimulation, at 2 µM)?
**A.** 1.5%

**Q.** What about the insulin secretion stimulation [3] of the same compound?
**A.** 2.6% (inactive)

**Q.** And the viability decrease [4]?
**A.** 101% (active)

**Q.** And the tube area decrease [5]?
**A.** 110% (active)

**Q.** What about the GLP1 secretion stimulation [6] of the same compound?
**A.** 45.8% (active)

**Q.** What about the inhibition of viability [7] of the same compound?
**A.** 102% (active)

**Q.** What about the viability decrease (inhibition) [8] of the same compound?
**A.** 141% (active)

**Q.** And the viability decrease (inhibition) [9]?
**A.** 104% (active)

**Q.** What about the inhibition [10] of the same compound?
**A.** 1.36% (inactive)

**Q.** And the red/green cell ratio (normalised) [11]?
**A.** 0.91 (inactive)

**Q.** What about the normalised cell number [11, 21] of the same compound?
**A.** 1.1

**Q.** What about the normalised cell number [11, 22] of the same compound?
**A.** 1

**Q.** What about the activity remaining [12] of the same compound?
**A.** 106% (inactive)

**Q.** What about the fold change ([17]; stronger effect = lower value) of the same compound?
**A.** 0.925 (inactive) and 0.946 (inactive) and 1.1 (inactive)

**Q.** What about the fold change [17, 23] of the same compound?
**A.** 1.29 and 0.637 and 1.2

**Q.** What about the cell count [17, 24] of the same compound?
**A.** 6020 and 7170 and 8360

**Q.** And the cell count [17, 25]?
**A.** 6500 and 7580 and 7600

**Q.** What about the z-score [18, 26] of the same compound?
**A.** -0.246 (inactive) and 0.0301 (inactive)

**Q.** And the z-score [18, 27]?
**A.** -0.177 and -0.00115

**Q.** And the remaining NAD [19]?
**A.** 10 nM (inactive)

**Q.** What about the luciferase signal [13] of the same compound?
**A.** 44 AU (inactive)

**Q.** With `COP(=S)(OC)Oc1ccc(SC)c(C)c1` as the compound, how does the nuclear beta-catenin stimulation ([2]; at 10 µM) read?
**A.** 1.4% (inactive)

**Q.** And the nuclear beta-catenin stimulation ([2]; stimulation, at 2 µM)?
**A.** 1.3%

**Q.** What about the insulin secretion stimulation [3] of the same compound?
**A.** -2.2% (inactive)

**Q.** What about the viability decrease [4] of the same compound?
**A.** 16.1% (inactive)

**Q.** What about the tube area decrease [5] of the same compound?
**A.** 13.4% (inactive)

**Q.** And the GLP1 secretion stimulation [6]?
**A.** -0.1% (inactive)

**Q.** What about the inhibition of viability [7] of the same compound?
**A.** -20.4% (inactive)

**Q.** What about the viability decrease (inhibition) [8] of the same compound?
**A.** 89.6% (active)

**Q.** What about the viability decrease (inhibition) [9] of the same compound?
**A.** 8.15% (inactive)

**Q.** What about the inhibition [10] of the same compound?
**A.** 9.75% (inactive)

**Q.** What about the red/green cell ratio (normalised) [11] of the same compound?
**A.** 0.97 (inactive)

**Q.** What about the normalised cell number [11, 21] of the same compound?
**A.** 1.03

**Q.** What about the normalised cell number [11, 22] of the same compound?
**A.** 1

**Q.** And the activity remaining [12]?
**A.** 92.7% (inactive)

**Q.** And the fold change ([17]; stronger effect = lower value)?
**A.** 0.917 (inactive)

**Q.** What about the fold change [17, 23] of the same compound?
**A.** 0.928

**Q.** What about the cell count [17, 24] of the same compound?
**A.** 9260

**Q.** What about the cell count [17, 25] of the same compound?
**A.** 10100

**Q.** What does the source list for `Cc1cccc(C)c1NC1=NCCCS1`?
**A.** score [14]: 1.34; cytochrome c release ratio [15]: 0.7; inhibition of aggregation [16]: 87.3%; nuclear beta-catenin stimulation ([2]; at 10 µM): 0.7% (inactive); nuclear beta-catenin stimulation ([2]; stimulation, at 2 µM): 1.8%; insulin secretion stimulation [3]: 3.2% (inactive); viability decrease [4]: -8.6% (inactive); tube area decrease [5]: -3.5% (inactive); GLP1 secretion stimulation [6]: 1.7% (inactive); inhibition of viability [7]: 10.6% (inactive); viability decrease (inhibition) [8]: -13.1% (inactive); viability decrease (inhibition) [9]: 2.9% (inactive); inhibition [10]: -17.7% (inactive); red/green cell ratio (normalised) [11]: 1.15 (inactive); normalised cell number [11, 21]: 1.1; normalised cell number [11, 22]: 1.27; activity remaining [12]: 116% (inactive); z-score [18, 26]: -0.333 (inactive) and 0.534 (inactive) and -0.793 (inactive); z-score [18, 27]: -0.0574 and -0.344 and 0.356; remaining NAD [19]: 10 nM (inactive); luciferase signal [13]: 36 AU (inactive); z-score [20]: 0.22 (inactive) and 0.48 (inactive)
